The values that follow come from PubChem BioAssay.

Active and inactive are the calls of the source.

Assay [1] deals with Albumin (Bos taurus) (UniProt P02769). The experiment in a line: compounds binding labelled BSA control protein – biochemical, small-molecule microarray, Alexa647 label, 635/667 nm fluorescence, artefact control for SMM control protein annotation, profiling panel (AID 1118).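 Also: score merges 667 nm emission intensity and signal-to-noise per printed compound spot.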 The settings on record: BSA-A647 binding, fluorescence 635 nm, higher = more signal.
A short description of assay [2]: probe aXIP binding to arrayed compounds – biochemical, NeuroSMM set, 635/667 nm fluorescence, primary screen (AID 1119).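 Also: probe is the protein aXip251-270 applied at 1 µg/mL to compound-printed slides; binding of probe to printed compounds measured as 667 nm fluorescence plus signal to noise.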 To be noted: small-molecule microarray, higher = more signal, called active from +8 up or from −8 down.
Assay [3] is described as follows: probe aNOTCH3 binding on compound microarray – biochemical, small-molecule microarray, 635/667 nm fluorescence, primary screen (AID 1120).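 Also: probe is a biotin-tagged antibody raised against NOTCH3 rather than NOTCH3 protein; score merges spot fluorescence near 667 nm with spot signal to noise.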 To be noted: higher = more signal.
Assay [4] is described as follows: probe aNOTCH2 binding on compound microarray – biochemical, small-molecule microarray, 635/667 nm fluorescence, primary screen (AID 1121).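 Also: score merges feature fluorescence read at 667 nm with its signal to noise.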 The settings on record: higher = more signal.
Assay [5] has as its target Carbonic anhydrase 2 (Homo sapiens) (UniProt P00918). The experiment in a line: compounds binding carbonic anhydrase 2 – biochemical, small-molecule microarray, Alexa647-labelled CAII, profiling panel (AID 1122). The settings on record: CAII-A647 binding fluorescence, higher = more signal.
A short description of assay [6]: COS7 lysate on small-molecule microarray, probe aHis, 635 nm (AID 1123).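 Also: z-score combines 667nm fluorescence intensity with signal-to-noise per printed compound spot.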 The settings on record: COS7 cell lysate, fluorescence, higher = more signal.
Assay [7] can be described thus: probe aLAP1 signal on lysate-treated microarray – cell lysate, small-molecule microarray, COS7 lysate, primary screen (AID 1124).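 Also: lysate comes from COS7 cells expressing LAP1 and is applied at 0.3 µg/mL; score merges spot fluorescence near 667 nm with signal-to-noise over triplicate slides.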 To be noted: probe aLAP1, fluorescence, higher = more signal.
For assay [8], the system named is Sam68 (KHDRBS1). The experiment in a line: compounds binding KHDRBS1 protein – biochemical, small-molecule microarray, 635 nm fluorescence, primary screen (AID 1125).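 Also: score merges 667 nm channel intensity with signal to noise over triplicate slides.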 To be noted: higher = more signal.
Assay [9] concerns Chordin-like protein 2 (CHRDL2). The experiment in a line: compounds binding chordin-like 2 – biochemical, small-molecule microarray, 635 nm fluorescence, primary screen (AID 1126).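 Also: printed compound slides probed with Chrdl2 protein at 4 µg/mL for 1 h at 4 C; score merges 667 nm emission intensity with signal to noise over three replicate slides.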 To be noted: fluorescence 635 nm, higher = more signal.
Assay [10] has as its target Concanavalin-A (Canavalia ensiformis) (UniProt P02866). The experiment in a line: compounds binding concanavalin A lectin – biochemical, small-molecule microarray, Alexa647 label, 635 nm, artefact control for SMM control protein annotation, primary screen (AID 1127).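 Also: z combines 667 nm emission intensity with signal-to-noise across three replicate slides.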 The settings on record: ConA-A647 binding fluorescence, higher = more signal.
Assay [11] can be described thus: compounds binding Alexa647 anti-His antibody – biochemical, small-molecule microarray, 635 nm fluorescence, artefact control for SMM control protein annotation, primary screen (AID 1128).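 Also: score merges feature fluorescence with signal-to-noise for each printed compound spot.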 The settings on record: higher = more signal.
The test system of assay [12] is Human papillomavirus type 1a E7 protein (residues 1-88). The experiment in a line: HPV1a E7 small-molecule binders, primary screen, biochemical, small-molecule microarray, residues 1-88, 635 nm (AID 1129). To be noted: small-molecule microarray binding, fluorescence 635 nm; higher = more signal.
For assay [13], the target named is Focal adhesion kinase 1 (Homo sapiens) (UniProt Q05397). The experiment in a line: PTK2 protein binding on printed compound slides – biochemical, small-molecule microarray, 635/667 nm fluorescence, BSA, DTT, primary screen (AID 1130).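 Also: composite of spot emission at 667 nm and signal to noise over triplicate slides.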 To be noted: 635 nm fluorescence, higher = more signal.
The test system of assay [14] is Fibrinogen (Alexa647-labelled). Nature of the assay: Alexa647-fibrinogen binding to printed small molecules – biochemical, small-molecule microarray, 635/667 nm fluorescence, artefact control for SMM control-protein annotation, profiling panel (AID 1131).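 Also: z-score merges 667 nm fluorescence with per-spot signal-to-noise over triplicate slides.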 The settings on record: fibrinogen-A647 binding fluorescence, higher = more signal.
In assay [15] the target is Follistatin (Homo sapiens) (UniProt P19883). Nature of the assay: FST protein binding to printed compounds – biochemical, small-molecule microarray, 635/667 nm fluorescence, primary screen (AID 1132). The settings on record: 635 nm fluorescence, higher = more signal.
Assay [16] addresses Fibroblast growth factor 2 (Homo sapiens) (UniProt P09038). The experiment in a line: basic fibroblast growth factor binding to printed compounds – biochemical, small-molecule microarray, 635/667 nm fluorescence, primary screen (AID 1133). To be noted: FGF2, fluorescence 635/667, higher = more signal.
Assay [17] in a line: JC-1 mitochondrial potential readout, lung cancer cells – cell-based, A549, JC-1 fluorescence, basal, 24 h, 100 nL, profiling panel (AID 1138).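 Also: A549 lung adenocarcinoma cells under basal conditions with no added stimulus; test concentration not given here.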 The settings on record: higher = more signal.
Assay [18] concerns Lefty1. The experiment in a line: Lefty1 protein binding to printed compounds – biochemical, small-molecule microarray, 635/667 nm fluorescence, primary screen (AID 1139). The settings on record: fluorescence 635/667, higher = more signal.
The subject of assay [19] is wheat germ agglutinin (Triticum aestivum), Alexa647-labelled. The experiment in a line: Alexa647-WGA lectin binding to printed small molecules – biochemical, small-molecule microarray, 635/667 nm fluorescence, artefact control for SMM control-protein annotation, profiling panel (AID 1140).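 Also: score merges 667 nm feature emission with signal to noise over triplicate slides.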 The settings on record: WGA-A647 binding, 635 nm fluorescence, higher = more signal.

Assay [20] has as its target Luciferin 4-monooxygenase (Photinus pyralis) (UniProt P08659). The experiment in a line: inhibition of purified Photinus pyralis luciferase – biochemical, luminescence, purified enzyme, 2006 set, primary screen (AID 1141).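 Also: cell-free assay with purified firefly luciferase at 100 ng per well in PBS; test concentration not given here.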 The settings on record: purified firefly luciferase, SteadyGlo luminescence, 30 min; higher = more signal, called active from +8 up or from −8 down.

Chain of Albumin (Bos taurus) (P02769 whole entry, looked up): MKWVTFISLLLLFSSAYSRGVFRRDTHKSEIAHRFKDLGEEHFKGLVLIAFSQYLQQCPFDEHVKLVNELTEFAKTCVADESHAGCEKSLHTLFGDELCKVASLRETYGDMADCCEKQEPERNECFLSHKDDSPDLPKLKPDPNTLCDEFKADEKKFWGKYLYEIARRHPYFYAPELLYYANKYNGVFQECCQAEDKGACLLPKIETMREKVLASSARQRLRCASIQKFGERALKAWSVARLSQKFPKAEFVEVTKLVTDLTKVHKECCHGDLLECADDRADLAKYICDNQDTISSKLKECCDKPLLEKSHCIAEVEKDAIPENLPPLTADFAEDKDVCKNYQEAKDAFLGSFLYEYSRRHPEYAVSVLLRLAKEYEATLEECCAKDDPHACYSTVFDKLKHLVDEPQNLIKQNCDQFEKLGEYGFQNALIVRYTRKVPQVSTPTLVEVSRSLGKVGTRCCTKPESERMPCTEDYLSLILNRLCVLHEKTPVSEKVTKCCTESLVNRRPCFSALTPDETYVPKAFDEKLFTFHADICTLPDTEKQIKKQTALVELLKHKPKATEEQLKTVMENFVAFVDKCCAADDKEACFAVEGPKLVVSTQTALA
Chain of Concanavalin-A (Canavalia ensiformis) (P02866 whole entry, looked up): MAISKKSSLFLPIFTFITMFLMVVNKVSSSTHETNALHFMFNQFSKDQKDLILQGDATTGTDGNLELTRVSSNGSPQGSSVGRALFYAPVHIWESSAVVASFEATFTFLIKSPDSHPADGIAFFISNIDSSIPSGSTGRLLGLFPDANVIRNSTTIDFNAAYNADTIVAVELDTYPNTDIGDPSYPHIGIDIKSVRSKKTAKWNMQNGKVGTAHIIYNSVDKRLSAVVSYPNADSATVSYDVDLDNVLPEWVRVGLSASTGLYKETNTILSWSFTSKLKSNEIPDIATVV
Chain of Focal adhesion kinase 1 (Homo sapiens) (Q05397 whole entry, looked up): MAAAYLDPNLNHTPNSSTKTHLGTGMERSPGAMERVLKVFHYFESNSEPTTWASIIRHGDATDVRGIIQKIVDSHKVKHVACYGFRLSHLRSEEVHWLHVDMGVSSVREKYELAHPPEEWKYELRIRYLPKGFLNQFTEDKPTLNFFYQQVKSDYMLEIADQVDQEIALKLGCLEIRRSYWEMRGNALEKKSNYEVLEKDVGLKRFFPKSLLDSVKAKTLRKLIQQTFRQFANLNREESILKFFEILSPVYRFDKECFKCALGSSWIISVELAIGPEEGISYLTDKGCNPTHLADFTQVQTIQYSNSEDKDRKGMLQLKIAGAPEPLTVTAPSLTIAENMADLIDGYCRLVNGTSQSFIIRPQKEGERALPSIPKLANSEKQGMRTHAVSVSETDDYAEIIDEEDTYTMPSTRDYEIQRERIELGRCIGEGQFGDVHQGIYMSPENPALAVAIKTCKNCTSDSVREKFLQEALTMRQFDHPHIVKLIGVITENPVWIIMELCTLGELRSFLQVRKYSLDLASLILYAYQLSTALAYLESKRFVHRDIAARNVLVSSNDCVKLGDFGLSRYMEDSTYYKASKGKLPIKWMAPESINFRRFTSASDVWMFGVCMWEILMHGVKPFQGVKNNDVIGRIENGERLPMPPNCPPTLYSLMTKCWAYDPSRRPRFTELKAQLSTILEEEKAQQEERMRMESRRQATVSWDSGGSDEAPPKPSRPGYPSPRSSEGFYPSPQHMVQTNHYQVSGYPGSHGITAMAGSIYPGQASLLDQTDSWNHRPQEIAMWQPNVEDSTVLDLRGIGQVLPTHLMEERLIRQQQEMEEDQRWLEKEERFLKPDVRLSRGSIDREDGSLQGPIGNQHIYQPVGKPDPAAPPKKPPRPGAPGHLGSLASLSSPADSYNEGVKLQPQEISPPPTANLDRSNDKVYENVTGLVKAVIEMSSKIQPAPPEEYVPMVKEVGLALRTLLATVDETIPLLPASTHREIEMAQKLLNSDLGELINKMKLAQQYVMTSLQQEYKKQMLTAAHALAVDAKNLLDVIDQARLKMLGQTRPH
Chain of Luciferin 4-monooxygenase (Photinus pyralis) (P08659 whole entry, looked up): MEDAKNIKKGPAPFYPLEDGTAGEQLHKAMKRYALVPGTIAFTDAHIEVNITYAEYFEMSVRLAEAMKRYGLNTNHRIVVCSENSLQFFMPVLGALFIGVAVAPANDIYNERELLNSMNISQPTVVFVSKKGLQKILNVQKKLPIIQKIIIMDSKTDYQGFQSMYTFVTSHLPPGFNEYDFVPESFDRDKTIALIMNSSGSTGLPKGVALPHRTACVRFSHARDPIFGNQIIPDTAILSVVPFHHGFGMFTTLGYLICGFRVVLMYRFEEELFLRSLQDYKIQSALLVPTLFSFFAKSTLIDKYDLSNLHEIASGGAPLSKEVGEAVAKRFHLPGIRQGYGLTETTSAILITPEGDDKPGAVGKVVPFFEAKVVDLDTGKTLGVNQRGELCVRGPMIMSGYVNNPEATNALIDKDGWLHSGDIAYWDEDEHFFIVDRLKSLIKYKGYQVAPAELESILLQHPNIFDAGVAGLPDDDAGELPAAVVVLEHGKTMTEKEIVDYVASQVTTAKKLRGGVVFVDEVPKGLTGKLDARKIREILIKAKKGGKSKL
Chain of Follistatin (Homo sapiens) (P19883 whole entry, looked up): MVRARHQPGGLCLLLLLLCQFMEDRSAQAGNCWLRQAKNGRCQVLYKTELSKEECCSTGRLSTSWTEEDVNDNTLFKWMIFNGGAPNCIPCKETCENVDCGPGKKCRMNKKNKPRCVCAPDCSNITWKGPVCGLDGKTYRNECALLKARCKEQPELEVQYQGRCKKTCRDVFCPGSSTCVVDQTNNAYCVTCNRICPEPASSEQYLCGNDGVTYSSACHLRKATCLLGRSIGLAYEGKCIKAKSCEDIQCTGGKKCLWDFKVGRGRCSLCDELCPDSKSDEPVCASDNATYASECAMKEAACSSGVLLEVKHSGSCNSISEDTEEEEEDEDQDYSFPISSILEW
Chain of Fibroblast growth factor 2 (Homo sapiens) (P09038 whole entry, looked up): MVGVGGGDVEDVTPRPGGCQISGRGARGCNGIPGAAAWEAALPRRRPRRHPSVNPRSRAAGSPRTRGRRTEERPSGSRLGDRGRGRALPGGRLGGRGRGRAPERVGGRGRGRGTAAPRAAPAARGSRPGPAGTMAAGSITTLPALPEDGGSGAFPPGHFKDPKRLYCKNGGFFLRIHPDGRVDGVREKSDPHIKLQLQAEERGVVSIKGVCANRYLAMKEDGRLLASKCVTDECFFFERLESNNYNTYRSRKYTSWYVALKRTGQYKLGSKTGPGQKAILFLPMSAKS

Turning to `COc1cc(Cc2cc3c(c(CCc4ccccc4)n2)[Si](C(C)C)(C(C)C)O[C@H]3c2ccccc2)cc(OC)c1OC`, the composite z-score in [1] was -0.405; in [3], -0.15; in assay [4] it was -0.181; in assay [5], -0.128; in [6], -0.178; in assay [7] it was -0.177. The composite z-score in assay [8] was -0.361; in [9], 0.06; in assay [10] it was 0.562; in [11] it was -0.133; in assay [12], -1.36; in assay [13], -0.114. The composite z-score in assay [14] is 0.0047; in assay [15] it was 0.214; in assay [16], -0.392; in assay [18] it was -0.261; in assay [19] it was -0.192. The composite Z-score in assay [2] is -0.0849 (inactive). The z-score in assay [17] is -1.64; in assay [20] it was -0.0946 (inactive).

Consider `COC(=O)C1=CC(c2ccc(CO)cc2)=CC(C2CC2)N(Cc2cc3c(cc2Br)OCO3)C=C1C(=O)OC` (stereo not given), for which the composite z-score in assay [1] amounted to 0.861; in [3] it was 0.448; in assay [4], 0.165; in [5] it was 0.814; in assay [6], 2.82; in [7] it was 1.24. Also, the composite z-score in [8] is 1.31; in assay [9] it was 0.0562; in [10], 1.19; in assay [11] it was 2.85; in assay [12] it was 1.19; in assay [13], 0.833. In addition, the composite z-score amounted to 0.879 in assay [14]; 0.62 in assay [15]; 0.907 in assay [16]; 0.413 in assay [18]; 1.06 in assay [19]. Besides, in assay [2], the composite Z-score was 2.69 (inactive). For the same molecule, the z-score is 0.835 in assay [17] and -0.817 (inactive) in [20].

In the case of `O=C1C2C=CC(C(O)C(c3ccccc3)c3ccccc3)N(Nc3ccccc3F)C2C(=O)N1c1ccccc1` (stereo not given), the composite z-score was 1 in assay [1]; 0.24 in assay [3]; -0.0386 in assay [4]; 0.612 in [5]; 2.99 in assay [6]; 1.02 in assay [7]. In addition, the composite z-score in assay [8] is 1.31; in assay [9] it was -0.0392; in assay [10], 0.5; in assay [11] it was 1.65; in assay [12] it was 1.24; in assay [13], 0.22. For the same molecule, the composite z-score in assay [14] turned out to be 0.97; in [15], 1.2; in assay [16], 0.158; in assay [18], 0.667; in [19], 1.1. Besides, the composite Z-score in [2] was -0.173 (inactive). In addition, the z-score in assay [17] was -1.18; in assay [20], 0.294 (inactive).

Consider `CC(C)c1ccc(NN2C(C(O)C3CCCCC3)C=CC3C(=O)N(c4ccccc4)C(=O)C32)cc1` (stereo not given), for which the composite z-score was determined as 0.98 in assay [1]; 0.286 in [3]; 0.0836 in assay [4]; 0.632 in assay [5]; 1.78 in [6]; 0.948 in assay [7]. For the same molecule, the composite z-score is 1.31 in assay [8]; -0.261 in [9]; 1.14 in assay [10]; 1.04 in assay [11]; 1.21 in [12]; 0.401 in assay [13]. The composite z-score is 0.987 in [14]; 0.946 in [15]; 0.66 in [16]; 1.29 in assay [18]; 1.27 in [19]. Besides, the composite Z-score in [2] was 0.637 (inactive). Besides, the z-score is 0.257 in [17] and -1.36 (inactive) in [20].

As for `O=C1O[C@@H](c2ccccc2)[C@@H](c2ccccc2)N2[C@@H](c3ccc(OCCO)cc3)[C@]3(C(=O)Nc4ccc(C#CC5=CCCCC5)cc43)[C@@H](C(=O)Nc3nc4ccccc4s3)[C@H]12`, the composite z-score was -0.01 in assay [1]; 0.674 in assay [3]; -0.42 in assay [4]; 0.303 in assay [5]; 1.14 in [6]; -0.142 in [7]. Besides, the composite z-score is 1.28 in [8]; 0.163 in assay [9]; 1.07 in assay [10]; 0.22 in [11]; 0.525 in assay [12]; -0.0302 in [13]. The composite z-score stood at 0.99 in [14]; 0.593 in assay [15]; 1.25 in assay [16]; 0.547 in assay [18]; 0.453 in assay [19]. In assay [2], the composite Z-score was 0.159 (inactive). Moreover, the z-score in assay [17] is -2.31; in [20], -2.64 (inactive).

`COCCOC(=O)N1C(=O)[C@@]2(c3cc(C#CCCO)ccc31)[C@H](c1ccc(O)cc1)N1[C@H](c3ccccc3)[C@H](c3ccccc3)OC(=O)[C@H]1[C@@H]2C(=O)NC[C@H](O)c1ccccc1`: the composite z-score in [1] is 0.417; in assay [3], -0.0105; in assay [4], -0.0858; in assay [5] it was 0.529; in [6], 1.89; in assay [7], 1.08. The composite z-score in assay [8] turned out to be 1.29; in assay [9] it was 0.181; in [10], 0.613; in assay [11] it was 2.05; in assay [12], 1.2; in assay [13], 0.553. The composite z-score in assay [14] is 0.0868; in [15], 1.17; in [16] it was 0.767; in assay [18] it was 0.958; in assay [19], -0.333. For the same molecule, the composite Z-score in [2] was 0.406 (inactive). The z-score in assay [17] was -0.703; in assay [20], -1.52 (inactive).
